Among the data in ChEMBL document CHEMBL4513216, “Probing the Open Global Health Chemical Diversity Library for Multistage-Active Starting Points for Next-Generation Antimalarials” (ACS Infect Dis, 2020) are INHIBITION values, retold here.

Molecules are shown by their SMILES. Among all 68,000 compounds or so, about 2,700 (4%) showed an effect of 50% or more. The sample holds strong results, similar compounds and a random draw of the others, so the mix is not that of the screen.

This assay has as its system Plasmodium berghei. Put plainly: Screen against P. berghei liver stage (PbLuc), transformed with Luciferase, at 2uM. The assay is classed as functional, HepG2. Particulars: tested at 2 uM.
Take `Cc1cc(F)ccc1C(=O)N1C[C@@H]2COC[C@]2(CN(C)C)C1`: the INHIBITION came to 25.58%. Next, `O=C(c1cscn1)N1CCCC2(CCN2Cc2cccc(F)c2)C1` (configuration not stated): 37.33%; `CC(O)CN1CCN(C(=O)c2cnn(-c3ccccc3F)c2)CC1` (configuration not stated): -7.05%; `Cc1cc(-c2ccc(C(C)N3CCOCC3)cc2)cnc1N` (configuration not stated): -38.09%.

On to `O=S(=O)(NCc1ccccc1)Nc1ccc(-n2cncn2)cc1`, for which the INHIBITION is 4.12%. In the case of `CS(=O)(=O)c1ccc(C(O)CN2CCC(c3ccn[nH]3)CC2)cc1` (configuration not stated), the INHIBITION was 14.82%. Next, `CN1CCN(c2ncc3c(c2C(=O)O)CCN(C2CCOC2)C3)CC1` (configuration not stated): 21.28%; `CC(C)NC(=O)N1CCN(CC2CC2)CC2(CC(=O)N(C)C2)C1` (configuration not stated): 49.9%; `Cc1cnn(CC2CCCCN2CCCS(N)(=O)=O)c1` (configuration not stated): 8.1%. For `COCc1nnc(C(=O)N(C)Cc2cnc3ccccn23)o1` the value was 80.13%; for `Cc1cc(C(=O)NCC(O)c2ccc(Cl)s2)c(C)o1` (configuration not stated), 57.75%.

For `CCC(CO)(CO)NC(=O)C1CCC(=O)N(CCc2ccccc2)C1` (configuration not stated), the INHIBITION is -19.02%. For `O=C1NCCN1C1CCN(Cc2coc(-c3ccc(F)cc3)n2)CC1` the value was 17.31%; for `CC(C)[C@@H](CO)Nc1cc(-c2cn[nH]c2)ncn1`, 21.81%. `O=C(CN1C(=O)CCNC1=O)N1CCC2(CCc3ccccc32)CC1`: the INHIBITION was 12.3%.

Turning to `O=C1CO[C@@H]2CN(C3CCOCC3)C[C@H]2N1Cc1cccc(F)c1`, the INHIBITION was 2.98%. Take `Cc1nccc([C@H]2C[C@@H]3CCN(S(=O)(=O)N(C)C)C[C@H]3O2)n1`: the INHIBITION was 21.33%.

With `COCC1CN(CC2CC2)Cc2nn(CC3CC3)cc21` (configuration not stated), the INHIBITION was 11.34%.

With `Cc1cnn(CC2CCCCN2C(=O)CN(C)C2CC2)c1` (configuration not stated), the INHIBITION is on record as 21.31%.

On to `O=C(CO)N1CCCC2(CCN(c3ccsc3)C2=O)C1` (configuration not stated), for which the INHIBITION turned out to be 55.21%. Take `CCS(=O)(=O)c1ccccc1N1CCC(NC(C)=O)CC1`: the INHIBITION amounted to -0.64%. Next, `CCO[C@@H]1CCN(C(=O)c2ccnnc2)[C@@H]1Cc1cnn(C)c1`: 18.15%; `CCc1cc(C(F)(F)F)n2nc(C3CCCN3C(=O)COC)cc2n1` (configuration not stated): 33.56%; `CCCN1CCC2(C1)c1ccccc1S(=O)(=O)N2Cc1ccccc1` (configuration not stated): 9.87%.

Regarding `CCOc1cc(F)ccc1NC(=O)NCC(c1cnn(C)c1)N(C)C` (configuration not stated), the INHIBITION was -24.88%. For `COc1ccc(CC(=O)N2CCC(c3nncn3C)CC2)cc1F` the value was 54%; for `CC=C(C)C(=O)NS(=O)(=O)c1ccc(C(F)(F)F)cn1`, -31.15%; for `c1cnc2nc(N3CCCC3c3nnc4n3CCCCC4)ccc2n1` (configuration not stated), 2.06%.

For `Cc1ncsc1CCC(=O)NC1CCN(c2ncccc2C#N)CC1`, the INHIBITION was 51.81%. For `Cc1nc(C(C)C)ncc1C(=O)N1CCc2c(nc(N(C)C)[nH]c2=O)C1` the value was 55.36%; for `CN1CCN(C(=O)C2(S(C)(=O)=O)CCCC2)Cc2ccccc21`, -21.76%; for `COCCN(Cc1cccs1)C(=O)c1ccc(=O)n(C)c1`, 29.13%. For the compound `CN(C)c1cc(CNC(=O)c2cc(Cl)ccn2)ccn1`, the INHIBITION was determined as 49.01%. Turning to `CN1CC(=O)N(c2ccccc2)CC12CCN(CC1CC1)C2` (configuration not stated), the INHIBITION is on record as -8.23%. For `O=C(CN1CCOC(Cn2cccn2)C1)NCc1ccccn1` (configuration not stated) the value was -12.75%; for `COc1ccc(CCN2C(=O)O[C@@H]3CN(C)C[C@@H]32)cc1`, -7.29%. With `CCC(=O)N1CCC(c2ncc3c(n2)CCNC3)CC1`, the INHIBITION is given as 95.75%. Next, `Cn1ncnc1CNc1ccccc1C(=O)NC(C)(C)C`: -38.42%; `CN(C)C(=O)c1nc2c(s1)CCCN2Cc1ccccc1`: -4.2%; `COc1c(C2CCCN2CC(=O)N(C)Cc2ccco2)c(C)nn1C` (configuration not stated): 5.39%.

`CC(=O)N(C)c1nc(Cn2nnnc2C2CCCC2)cs1`: the INHIBITION was -26.07%. For `c1ccc(-c2nccc(N3CCc4c(ncn4C4CC4)C3)n2)cc1` the value was 24.51%. With `COCc1nc2cc(NCc3ncc[nH]3)ccc2o1`, the INHIBITION is 12.94%. Next, `CCc1nnc(C(C)N2CCN(CCC(=O)NC3CC3)CC2)o1` (configuration not stated): 35.61%; `CC(C)OCCN1CCc2cncnc2C1`: 62.51%; `CN(Cc1cccc(O)c1)C(=O)c1ccc(CCC(C)(C)O)cc1`: 19.75%. For the compound `Nc1ncccc1C(=O)NCc1cccc(Br)c1`, the INHIBITION is on record as -3.16%. Next, `Cn1nnc2c(N3CC(C(=O)NCc4cccs4)C3)ncnc21`: 41.71%. For `CSc1ccc(NC(=O)COCc2ccccc2)nc1` the value was 12.43%. `O=c1[nH]cnc2c1CCN(S(=O)(=O)c1ccc(Cl)cc1)C2`: the INHIBITION is 5.1%. For `CN1CCN(C(=O)Cc2ccc(S(=O)(=O)C(F)F)cc2)CC1` the value was 63.39%; for `CCn1nc(C)c(CNC(=O)c2cn(CC3CCCO3)nn2)c1C` (configuration not stated), -32.59%; for `c1cncc(C2CC3(CCN(c4cnccn4)CC3)c3ccccc32)c1` (configuration not stated), -8.91%. Next, `CC1(NC(=O)CC2CCc3ccccc32)CCOCC1` (configuration not stated): 60.15%; `O=C(CN1C[C@@H]2CC[C@H]1CN(Cc1ccccn1)C2)NCc1cccs1`: 52.98%. As to `CSCCC(NC(N)=O)C(=O)Nc1ccc(-n2cccn2)nc1` (configuration not stated), the INHIBITION amounted to -0.41%. On to `c1cnc2c(c1)nc1n2[C@@H](CNCc2nccs2)COC1`, for which the INHIBITION is -111.95%. Consider `COCCN1C[C@@H]2CC[C@H]1CN(Cc1cc(=O)c3cc(C)ccc3[nH]1)C2`, for which the INHIBITION is listed as -23.58%. Next, `Cc1ccc2cc(C(=O)N3CCN(C(=O)N(C)C)CC3)ccc2n1`: 7.02%; `CCOC(=O)CC(c1ccc(OC)cc1)c1c(O)n[nH]c1C` (configuration not stated): -43.9%. Next, `Cc1cccnc1NC(=O)c1ccc(-n2cncn2)nn1`: 9.92%; `Cc1noc(C)c1-c1ccc(C2CCCN2C(=O)c2ccncn2)nc1` (configuration not stated): 5.15%; `Cc1nc(C2CCCN(C(=O)c3cnn(C(C)(C)C)c3)C2)no1` (configuration not stated): 56.12%. For `Cc1cc2c(N)nc(=O)n(CC(=O)Nc3cccc(Cl)c3)c2s1` the value was 6.05%; for `CC(C)c1nc(C(=O)N2CCCC(N)CC2)cs1` (configuration not stated), -66.05%.

In the case of `O=C(O)c1csc(NCCc2ccccc2)n1`, the INHIBITION is given as 55.05%. For `Cc1ccc(N2C[C@H]3OCC[C@H]3[C@H](C(=O)NCC3CC3)C2)nn1`, the INHIBITION is given as -11.4%.
